Laboratory results from PubChem BioAssay (NCI).
This is part of a sample that, as a whole, favours compounds with a hit. Of some 79,000 tested, about 15% had one in any assay. A number with no mark means an inactive call. Calls of active or inactive are those of the source. Rule as the data show it: active = growth inhibition above about 70%; inactive = the rest. *1 amine or outer side, *2 acyl side, *3 side chain or, on linkers, in order; H or OH if unused. Where a SMILES comes first, the peptide text is derived from it. Bridges are numbered along the chain shown (N, C = ends). Roman numbers before positions name the chains, in order. [ ]: non-standard residue; d: D form. Actinocin(9to1) = Cc1c2oc3c(C)ccc(C(=O)[*:1])c3nc-2c(C(=O)[*:2])c(N)c1=O; NMeV = CN[CH](C(=O)O)C(C)C; Pip = O=C(O)[CH]1CCCCN1; Sar = CNCC(=O)O

Assays:
[1] = NCI Yeast Anticancer Drug Screen. Data for the rad50 strain (AID 155);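 also: 0% = growth of vehicle-only cultures of the same strain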; conditions: S. cerevisiae rad50 strain growth inhibition, stronger effect = higher value
How it was run: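 Compounds were tested on a yeast strain with an engineered DNA damage repair alteration; the reported value is growth inhibition normalised to vehicle treatment.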

[2] = NCI Yeast Anticancer Drug Screen. Data for the mec2-1 strain (AID 157); conditions: S. cerevisiae mec2-1 strain, stronger effect = higher value
How it was run: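 mec2-1 yeast strain, carrying an alteration in DNA damage repair or cell cycle control, was exposed to compounds; growth inhibition was measured relative to vehicle-treated controls.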

[3] = NCI Yeast Anticancer Drug Screen. Data for the sgs1 mgt1 strain (AID 161);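 also: 0% = growth of cultures given vehicle only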; conditions: S. cerevisiae sgs1 mgt1 strain, stronger effect = higher value
How it was run: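 This yeast growth screen uses a strain with defined DNA-repair lesions; compound-treated growth is compared with vehicle-treated growth.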

[4] = NCI Yeast Anticancer Drug Screen. Data for the cln2 rad14 strain (AID 165);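 also: 0% = growth equal to vehicle treated cultures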; conditions: S. cerevisiae cln2 rad14 strain, stronger effect = higher value
How it was run: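 Yeast carrying cln2 and rad14 alterations (cell cycle control and DNA damage repair) were exposed to compounds. Growth inhibition was measured against vehicle-treated controls.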

[5] = NCI Yeast Anticancer Drug Screen. Data for the bub3 strain (AID 167); conditions: S. cerevisiae bub3 mutant strain, stronger effect = higher value
How it was run: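 Growth of a checkpoint-deficient yeast mutant is measured after compound exposure. Values represent inhibition relative to vehicle.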

[6] = NCI Yeast Anticancer Drug Screen. Data for the mlh1 rad18 strain (AID 175); conditions: S. cerevisiae mlh1 rad18 strain growth inhibition, stronger effect = higher value
How it was run: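 Growth inhibition of the yeast strain was measured after compound exposure and expressed relative to vehicle-treated controls. The strain carries defined defects in DNA damage repair.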

[7] = at 5.0 µM (retest, dose inferred, filed as 0.5)
[8] = at 50.0 µM (retest, dose inferred, filed as 5.0)

Compound	growth inhibition [1, 7]	growth inhibition [1, 8]	growth inhibition ([1]; at 50.0 µM)	growth inhibition [2, 7]	growth inhibition [2, 8]	growth inhibition ([2]; at 50.0 µM)	growth inhibition [3, 7]	growth inhibition [3, 8]	growth inhibition ([3]; at 50.0 µM)	growth inhibition [4, 7]	growth inhibition [4, 8]	growth inhibition ([4]; at 50.0 µM)	growth inhibition [5, 7]	growth inhibition [5, 8]	growth inhibition ([5]; at 50.0 µM)	growth inhibition [6, 7]	growth inhibition [6, 8]	growth inhibition ([6]; at 50.0 µM)
COC(=O)c1nc(=S)[nH]c(C(=O)OC)c1C(=O)c1ccc([N+](=O)[O-])cc1	5%	84% (active)	96.8% (active)	-8%	64%	49.4%	-5%	80% (active)	96.5% (active)	2%	70% (active)	31.1%	5%	93% (active)	61.1%	-2%	93% (active)	91% (active)
O=C(N/C(=C\c1ccc([N+](=O)[O-])cc1)c1nc2ccccc2s1)c1ccccc1	3%	73% (active)	24.8%	1%	69%	76.2% (active)	-1%	72% (active)	54.4%	-2%	25%	20%	4%	83% (active)	80.3% (active)	2%	55%	72.5% (active)
O=C(Nc1ccccc1C(=O)O)c1ccccc1	-7%	50%	44%	2%	-6%	23.5%	-5%	-22%	79.7% (active)	-2%	-14%	-11.6%	-14%	30%	36%	-7%	23%	78.2% (active)
COc1ccc(C2c3cc4c(cc3OC(O)C2C)OCO4)c(OC)c1 (configuration not stated)	-2%	96% (active)	85.6% (active)	1%	95% (active)	58.5%	5%	95% (active)	83.8% (active)	-8%	89% (active)	68.9%	-4%	88% (active)	68.8%	-5%	97% (active)	87.5% (active)
Cc1[nH]nc(C(=O)N/N=C/c2ccccc2Cl)c1N=NN(C)C	41%	91% (active)	92.5% (active)	50%	93% (active)	92.4% (active)	33%	94% (active)	91.9% (active)	5%	93% (active)	93.7% (active)	12%	88% (active)	89.7% (active)	72% (active)	94% (active)	95.3% (active)
O=C(/C=C/c1ccc(O)cc1)c1cc(Cl)ccc1O	10%	96% (active)	95.7% (active)	6%	97% (active)	95.7% (active)	36%	97% (active)	92.4% (active)	-4%	97% (active)	94.2% (active)	4%	97% (active)	96.5% (active)	7%	96% (active)	93.3% (active)
Cc1ccc(S(=O)(=O)NCCCOS(=O)(=O)c2ccc(C)cc2)cc1	20%	46%	22.8%	16%	33%	0.15%	34%	65%	28.9%	34%	63%	29.9%	37%	66%	29.4%	15%	53%	45.9%
Cc1c2oc3c(C)ccc(C(=O)NC4C(=O)NC(C(C)C)C(=O)N5CCCCC5C(=O)N(C)CC(=O)N(C)C(C(C)C)C(=O)OC4C)c3nc-2c(C(=O)NC2C(=O)NC(C(C)C)C(=O)N3CCCCC3C(=O)N(C)CC(=O)N(C)C(C(C)C)C(=O)OC2C)c(N)c1=O (configuration not stated) (I: TV[Pip][Sar][NMeV] / II: TV[Pip][Sar][NMeV]; ester I:1-I:C, II:1-II:C; linker I:N-II:N via Actinocin(9to1); configuration not given here)	-11%	91% (active)	69.4%	-22%	43%	48.3%	7%	28%	59.4%	6%	64%	29.3%	0%	80% (active)	73.6% (active)	10%	79% (active)	45.6%
c1ccc2c(c1)Nc1ccc3ccccc3c1S2	3%	-1%	47.8%	-50%	3%	15.2%	-1%	13%	41.5%	4%	-12%	-39.9%	30%	3%	48.6%	3%	13%	66.5%
CC(CC(C)[C@H]1CCC2[C@H]3C(CC[C@@]21C)[C@@]1(C)CCC(O)C[C@H]1C[C@@H]3O)C(=O)O (some centres not stated)	10%	97% (active)	98.4% (active)	-7%	98% (active)	97.5% (active)	-4%	97% (active)	98.7% (active)	-4%	99% (active)	97.1% (active)	-20%	98% (active)	99% (active)	14%	98% (active)	98.2% (active)
CC(C)OP(=O)(OC(C)C)/C(=N/Nc1ccc([N+](=O)[O-])cc1)NNC(=O)c1ccccc1	-24%	61%	95.2% (active)	-12%	74% (active)	95.7% (active)	-11%	53%	93.5% (active)	-21%	67%	87.2% (active)	-15%	74% (active)	94.9% (active)	3%	92% (active)	94.6% (active)
O=C(O)c1ccc(NCc2c(O)ccc3ccccc23)cc1	5%	26%	4%	9%	29%	17.4%	11%	15%	45.2%	-3%	15%	-13.9%	4%	28%	48.1%	9%	26%	19.1%
CCCCCCCCCCCC(C)N (configuration not stated)	15%	83% (active)	99% (active)	4%	78% (active)	99.5% (active)	4%	91% (active)	98.7% (active)	12%	25%	98% (active)	11%	86% (active)	99.2% (active)	2%	74% (active)	98.1% (active)
CC(C)c1ccc2c(c1)CCC1C(C)(CNC(=O)S)CCCC21C.[Zn+2] (configuration not stated)	9%	13%	-8.15%	8%	30%	46.8%	5%	40%	-10.6%	10%	4%	38.5%	6%	35%	2%	5%	29%	-10.6%
Cc1cc(SCC(=O)c2ccc(Cl)cc2)cc(C)[o+]1	-3%	90% (active)	95.8% (active)	-1%	90% (active)	95.5% (active)	-2%	93% (active)	96.4% (active)	-13%	73% (active)	88.7% (active)	-2%	87% (active)	96.3% (active)	-9%	78% (active)	92.3% (active)
COc1ccc(C(=O)C2Cc3c(ccc4ccccc34)OC2=O)cc1 (configuration not stated)	4%	1%	2.05%	-2%	-11%	-1.25%	-3%	2%	-7.8%	7%	1%	20.1%	-1%	-2%	-30.4%	-5%	-5%	-11.3%
O=[N+]([O-])c1ccc(CC(c2ccc([N+](=O)[O-])cc2)(c2ccc([N+](=O)[O-])cc2)c2ccc([N+](=O)[O-])cc2)cc1	2%	-3%	5.05%	1%	1%	12.6%	1%	-16%	-19.3%	5%	-20%	8.7%	5%	4%	41%	0%	1%	26.9%
NC(=O)c1oc([N+](=O)[O-])c(-c2ccccc2)c1-c1ccccc1	9%	38%	12.4%	5%	50%	16.6%	14%	61%	55.4%	-6%	10%	-22.6%	16%	80% (active)	92.2% (active)	11%	78% (active)	64.2%
Cc1ccccc1N=NC(C(=O)c1ccccc1)C(=O)c1ccccc1	7%	94% (active)	93.2% (active)	-14%	96% (active)	94% (active)	15%	93% (active)	92.2% (active)	3%	95% (active)	90% (active)	5%	97% (active)	92.8% (active)	-8%	97% (active)	91.8% (active)
